Data published in ChEMBL document CHEMBL1961873, “Compounds: GSK PKIS; Assays: Nanosyn kinase panel” (2012).

Assays:
[1] = target: T1, Ephrin type-B receptor 2 (Homo sapiens) (UniProt P29323); settings: at 1 µM
T1 sequence (whole entry): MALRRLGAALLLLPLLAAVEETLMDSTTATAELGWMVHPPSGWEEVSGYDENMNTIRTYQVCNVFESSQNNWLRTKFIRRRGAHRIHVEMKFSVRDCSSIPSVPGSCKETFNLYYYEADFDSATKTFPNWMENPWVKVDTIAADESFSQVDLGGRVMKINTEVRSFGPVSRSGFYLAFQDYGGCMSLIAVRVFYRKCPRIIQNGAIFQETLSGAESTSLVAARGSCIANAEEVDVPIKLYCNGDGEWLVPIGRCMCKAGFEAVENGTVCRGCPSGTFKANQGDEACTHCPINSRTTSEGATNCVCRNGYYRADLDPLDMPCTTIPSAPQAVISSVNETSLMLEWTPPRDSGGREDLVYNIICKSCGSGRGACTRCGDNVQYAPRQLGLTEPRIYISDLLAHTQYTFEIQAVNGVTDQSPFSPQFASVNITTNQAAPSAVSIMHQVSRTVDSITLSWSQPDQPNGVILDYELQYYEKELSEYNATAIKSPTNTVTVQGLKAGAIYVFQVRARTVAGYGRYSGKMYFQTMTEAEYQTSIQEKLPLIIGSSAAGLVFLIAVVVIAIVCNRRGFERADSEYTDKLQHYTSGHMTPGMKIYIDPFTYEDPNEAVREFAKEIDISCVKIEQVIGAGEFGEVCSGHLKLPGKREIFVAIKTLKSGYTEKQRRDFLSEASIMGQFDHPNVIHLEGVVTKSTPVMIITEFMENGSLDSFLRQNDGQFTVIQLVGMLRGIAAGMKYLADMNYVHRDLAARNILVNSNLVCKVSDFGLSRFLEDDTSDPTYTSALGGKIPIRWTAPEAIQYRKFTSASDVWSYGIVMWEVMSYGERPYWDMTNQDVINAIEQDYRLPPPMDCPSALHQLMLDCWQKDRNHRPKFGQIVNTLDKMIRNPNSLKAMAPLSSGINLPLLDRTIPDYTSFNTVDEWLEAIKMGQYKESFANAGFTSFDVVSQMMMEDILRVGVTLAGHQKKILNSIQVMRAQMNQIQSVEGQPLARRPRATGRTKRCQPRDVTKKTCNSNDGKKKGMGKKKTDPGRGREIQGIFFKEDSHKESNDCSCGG

[2] = target: T2, Ephrin type-B receptor 3 (Homo sapiens) (UniProt P54753); settings: at 0.1 µM
T2 sequence (whole entry): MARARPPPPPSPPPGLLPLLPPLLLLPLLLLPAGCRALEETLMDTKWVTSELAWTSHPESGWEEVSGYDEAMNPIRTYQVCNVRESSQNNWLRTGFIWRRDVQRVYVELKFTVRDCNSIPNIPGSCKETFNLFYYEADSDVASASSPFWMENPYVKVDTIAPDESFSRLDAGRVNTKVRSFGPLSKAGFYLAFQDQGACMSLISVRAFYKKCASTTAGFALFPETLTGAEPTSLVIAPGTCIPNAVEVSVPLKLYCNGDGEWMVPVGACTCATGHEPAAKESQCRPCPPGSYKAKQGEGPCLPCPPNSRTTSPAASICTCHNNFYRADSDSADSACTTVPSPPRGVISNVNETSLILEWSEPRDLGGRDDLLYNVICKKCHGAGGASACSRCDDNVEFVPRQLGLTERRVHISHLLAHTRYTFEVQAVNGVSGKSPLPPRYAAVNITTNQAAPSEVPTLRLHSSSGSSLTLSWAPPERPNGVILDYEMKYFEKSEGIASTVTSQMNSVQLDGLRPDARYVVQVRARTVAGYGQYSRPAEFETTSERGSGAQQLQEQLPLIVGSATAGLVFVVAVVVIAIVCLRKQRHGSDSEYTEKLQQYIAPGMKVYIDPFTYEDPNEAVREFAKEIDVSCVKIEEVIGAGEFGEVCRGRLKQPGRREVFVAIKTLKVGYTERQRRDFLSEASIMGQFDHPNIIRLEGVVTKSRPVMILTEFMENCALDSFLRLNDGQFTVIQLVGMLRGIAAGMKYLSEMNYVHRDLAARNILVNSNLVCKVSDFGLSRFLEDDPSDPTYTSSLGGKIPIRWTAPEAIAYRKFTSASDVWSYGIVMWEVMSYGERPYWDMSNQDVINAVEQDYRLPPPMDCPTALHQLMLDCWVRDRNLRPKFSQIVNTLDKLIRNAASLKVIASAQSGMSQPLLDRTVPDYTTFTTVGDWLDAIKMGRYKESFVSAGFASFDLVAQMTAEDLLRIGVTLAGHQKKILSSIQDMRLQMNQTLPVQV

[3] = target: T2, Ephrin type-B receptor 3 (Homo sapiens); settings: at 1 µM
[4] = target: T3, Ephrin type-B receptor 4 (Homo sapiens) (UniProt P54760); settings: at 0.1 µM
T3 sequence (whole entry): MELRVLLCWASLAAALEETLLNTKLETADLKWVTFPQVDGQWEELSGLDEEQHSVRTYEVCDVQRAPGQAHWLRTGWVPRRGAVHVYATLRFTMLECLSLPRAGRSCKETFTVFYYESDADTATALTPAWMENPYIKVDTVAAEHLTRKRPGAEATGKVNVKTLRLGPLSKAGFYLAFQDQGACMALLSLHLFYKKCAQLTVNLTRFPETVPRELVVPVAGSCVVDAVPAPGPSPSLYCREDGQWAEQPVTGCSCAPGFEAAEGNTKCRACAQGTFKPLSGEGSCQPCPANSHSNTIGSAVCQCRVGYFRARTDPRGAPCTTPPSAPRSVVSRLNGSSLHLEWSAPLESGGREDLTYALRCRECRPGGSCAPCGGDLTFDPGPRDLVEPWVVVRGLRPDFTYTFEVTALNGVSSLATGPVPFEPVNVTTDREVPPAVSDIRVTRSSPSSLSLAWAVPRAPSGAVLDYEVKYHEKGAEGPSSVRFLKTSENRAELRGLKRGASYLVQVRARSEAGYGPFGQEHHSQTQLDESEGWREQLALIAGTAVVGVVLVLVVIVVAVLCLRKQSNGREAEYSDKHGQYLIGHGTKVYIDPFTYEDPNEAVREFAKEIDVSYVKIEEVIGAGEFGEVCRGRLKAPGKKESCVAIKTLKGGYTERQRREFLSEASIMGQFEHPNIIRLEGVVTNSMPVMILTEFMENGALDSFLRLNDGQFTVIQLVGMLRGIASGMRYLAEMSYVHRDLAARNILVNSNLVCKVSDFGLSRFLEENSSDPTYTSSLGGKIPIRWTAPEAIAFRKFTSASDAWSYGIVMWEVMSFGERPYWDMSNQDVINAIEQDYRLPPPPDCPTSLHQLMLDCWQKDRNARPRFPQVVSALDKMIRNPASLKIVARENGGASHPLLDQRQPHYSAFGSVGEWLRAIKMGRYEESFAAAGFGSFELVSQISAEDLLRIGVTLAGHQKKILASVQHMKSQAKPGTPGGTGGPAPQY

[5] = target: T3, Ephrin type-B receptor 4 (Homo sapiens); settings: at 1 µM
[6] = target: Receptor tyrosine-protein kinase erbB-2 (Homo sapiens) (UniProt P04626); settings: at 0.1 µM
[7] = target: Receptor tyrosine-protein kinase erbB-2 (Homo sapiens) (UniProt P04626); settings: at 1 µM
[8] = target: Tyrosine-protein kinase Fer (Homo sapiens) (UniProt P16591); settings: at 0.1 µM
[9] = target: Tyrosine-protein kinase Fer (Homo sapiens) (UniProt P16591); settings: at 1 µM
[10] = target: Tyrosine-protein kinase Fes/Fps (Homo sapiens) (UniProt P07332); settings: at 0.1 µM
[11] = target: Tyrosine-protein kinase Fes/Fps (Homo sapiens) (UniProt P07332); settings: at 1 µM
[12] = target: Fibroblast growth factor receptor 1 (Homo sapiens) (UniProt P11362); settings: at 0.1 µM
[13] = target: Fibroblast growth factor receptor 1 (Homo sapiens) (UniProt P11362); settings: at 1 µM
[14] = target: Fibroblast growth factor receptor 2 (Homo sapiens) (UniProt P21802); settings: at 0.1 µM
[15] = target: Fibroblast growth factor receptor 2 (Homo sapiens) (UniProt P21802); settings: at 1 µM
[16] = target: Fibroblast growth factor receptor 3 (Homo sapiens) (UniProt P22607); settings: at 0.1 µM
[17] = target: Fibroblast growth factor receptor 3 (Homo sapiens) (UniProt P22607); settings: at 1 µM
[18] = target: Fibroblast growth factor receptor 4 (Homo sapiens) (UniProt P22455); settings: at 0.1 µM;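 further: values are mean percent inhibition of FGFR4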
[19] = target: Receptor tyrosine-protein kinase erbB-4 (Homo sapiens) (UniProt Q15303); settings: at 0.1 µM
[20] = target: Receptor tyrosine-protein kinase erbB-4 (Homo sapiens) (UniProt Q15303); settings: at 1 µM

Receptor tyrosine-protein kinase erbB-4 (Homo sapiens), sequence (Q15303 whole entry): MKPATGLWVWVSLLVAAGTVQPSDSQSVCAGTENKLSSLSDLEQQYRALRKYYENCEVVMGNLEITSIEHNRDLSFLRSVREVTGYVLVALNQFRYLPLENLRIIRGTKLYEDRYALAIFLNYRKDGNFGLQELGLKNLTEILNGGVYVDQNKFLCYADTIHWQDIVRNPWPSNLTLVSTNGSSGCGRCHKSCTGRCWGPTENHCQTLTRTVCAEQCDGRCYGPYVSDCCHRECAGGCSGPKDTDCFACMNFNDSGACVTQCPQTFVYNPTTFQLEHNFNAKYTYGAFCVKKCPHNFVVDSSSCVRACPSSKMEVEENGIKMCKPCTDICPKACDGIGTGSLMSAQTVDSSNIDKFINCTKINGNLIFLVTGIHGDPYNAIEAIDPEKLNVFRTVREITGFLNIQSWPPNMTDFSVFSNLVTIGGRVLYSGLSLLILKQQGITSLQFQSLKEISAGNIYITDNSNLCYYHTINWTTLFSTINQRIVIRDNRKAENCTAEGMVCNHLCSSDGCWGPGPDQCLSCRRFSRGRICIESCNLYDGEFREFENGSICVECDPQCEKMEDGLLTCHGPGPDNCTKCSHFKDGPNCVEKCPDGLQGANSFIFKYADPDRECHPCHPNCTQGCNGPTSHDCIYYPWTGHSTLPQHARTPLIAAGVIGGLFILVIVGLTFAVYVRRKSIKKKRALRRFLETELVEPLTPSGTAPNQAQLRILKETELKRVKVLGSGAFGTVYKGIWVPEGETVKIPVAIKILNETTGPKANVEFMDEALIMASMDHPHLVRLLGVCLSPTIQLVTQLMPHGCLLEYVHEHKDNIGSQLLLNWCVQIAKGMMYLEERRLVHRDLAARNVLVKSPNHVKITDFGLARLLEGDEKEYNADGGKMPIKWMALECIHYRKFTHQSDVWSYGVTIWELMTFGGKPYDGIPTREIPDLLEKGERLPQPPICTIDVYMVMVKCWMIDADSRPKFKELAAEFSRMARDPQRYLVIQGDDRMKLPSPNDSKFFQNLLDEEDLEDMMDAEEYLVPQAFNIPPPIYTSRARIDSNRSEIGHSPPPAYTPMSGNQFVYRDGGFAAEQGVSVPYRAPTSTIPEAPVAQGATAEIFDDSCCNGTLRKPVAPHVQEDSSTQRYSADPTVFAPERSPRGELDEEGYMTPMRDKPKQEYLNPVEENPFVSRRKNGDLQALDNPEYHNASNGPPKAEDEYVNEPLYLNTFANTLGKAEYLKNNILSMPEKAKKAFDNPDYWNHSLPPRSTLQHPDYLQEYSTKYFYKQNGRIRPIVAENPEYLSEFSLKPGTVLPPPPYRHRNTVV
Tyrosine-protein kinase Fer (Homo sapiens), sequence (P16591 whole entry, looked up): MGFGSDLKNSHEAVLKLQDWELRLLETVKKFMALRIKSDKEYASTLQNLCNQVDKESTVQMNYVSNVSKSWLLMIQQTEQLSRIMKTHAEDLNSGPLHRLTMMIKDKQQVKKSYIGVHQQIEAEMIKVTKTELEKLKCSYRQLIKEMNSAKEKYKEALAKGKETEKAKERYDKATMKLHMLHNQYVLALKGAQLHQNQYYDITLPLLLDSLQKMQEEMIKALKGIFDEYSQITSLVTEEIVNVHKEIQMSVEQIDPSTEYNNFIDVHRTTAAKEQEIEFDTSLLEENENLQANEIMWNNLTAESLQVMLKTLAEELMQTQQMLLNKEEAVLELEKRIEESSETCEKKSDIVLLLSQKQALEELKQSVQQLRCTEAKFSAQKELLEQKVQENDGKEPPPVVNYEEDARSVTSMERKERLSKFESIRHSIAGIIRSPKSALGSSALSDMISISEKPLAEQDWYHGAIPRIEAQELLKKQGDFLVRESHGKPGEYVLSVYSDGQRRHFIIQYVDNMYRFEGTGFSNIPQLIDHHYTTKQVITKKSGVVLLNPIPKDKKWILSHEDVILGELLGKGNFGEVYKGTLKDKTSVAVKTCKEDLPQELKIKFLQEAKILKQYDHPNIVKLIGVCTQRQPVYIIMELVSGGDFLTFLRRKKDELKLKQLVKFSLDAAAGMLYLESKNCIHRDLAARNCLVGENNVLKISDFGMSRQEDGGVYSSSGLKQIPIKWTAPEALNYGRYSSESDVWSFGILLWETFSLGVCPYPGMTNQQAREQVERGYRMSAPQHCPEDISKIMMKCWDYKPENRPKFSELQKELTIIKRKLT
Fibroblast growth factor receptor 4 (Homo sapiens), sequence (P22455 22-802 limits assumed): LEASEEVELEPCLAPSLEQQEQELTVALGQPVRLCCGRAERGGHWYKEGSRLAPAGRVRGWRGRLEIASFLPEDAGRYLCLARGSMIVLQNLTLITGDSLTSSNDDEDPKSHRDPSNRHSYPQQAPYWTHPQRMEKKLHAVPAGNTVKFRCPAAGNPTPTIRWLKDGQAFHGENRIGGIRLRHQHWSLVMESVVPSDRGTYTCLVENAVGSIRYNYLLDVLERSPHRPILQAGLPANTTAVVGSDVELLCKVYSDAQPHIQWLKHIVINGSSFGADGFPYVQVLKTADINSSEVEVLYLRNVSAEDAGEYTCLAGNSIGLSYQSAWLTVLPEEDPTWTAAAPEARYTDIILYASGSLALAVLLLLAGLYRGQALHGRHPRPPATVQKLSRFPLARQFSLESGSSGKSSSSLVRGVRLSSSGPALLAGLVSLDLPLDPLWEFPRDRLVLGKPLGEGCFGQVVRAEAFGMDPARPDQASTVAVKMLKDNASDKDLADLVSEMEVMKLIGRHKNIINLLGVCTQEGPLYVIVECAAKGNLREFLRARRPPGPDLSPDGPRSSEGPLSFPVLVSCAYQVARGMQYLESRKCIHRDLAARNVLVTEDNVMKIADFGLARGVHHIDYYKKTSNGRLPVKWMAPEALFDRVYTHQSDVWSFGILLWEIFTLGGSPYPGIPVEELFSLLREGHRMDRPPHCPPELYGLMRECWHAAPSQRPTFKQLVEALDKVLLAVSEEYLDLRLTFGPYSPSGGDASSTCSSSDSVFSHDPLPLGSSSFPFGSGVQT
Fibroblast growth factor receptor 1 (Homo sapiens), sequence (P11362 22-822 limits assumed): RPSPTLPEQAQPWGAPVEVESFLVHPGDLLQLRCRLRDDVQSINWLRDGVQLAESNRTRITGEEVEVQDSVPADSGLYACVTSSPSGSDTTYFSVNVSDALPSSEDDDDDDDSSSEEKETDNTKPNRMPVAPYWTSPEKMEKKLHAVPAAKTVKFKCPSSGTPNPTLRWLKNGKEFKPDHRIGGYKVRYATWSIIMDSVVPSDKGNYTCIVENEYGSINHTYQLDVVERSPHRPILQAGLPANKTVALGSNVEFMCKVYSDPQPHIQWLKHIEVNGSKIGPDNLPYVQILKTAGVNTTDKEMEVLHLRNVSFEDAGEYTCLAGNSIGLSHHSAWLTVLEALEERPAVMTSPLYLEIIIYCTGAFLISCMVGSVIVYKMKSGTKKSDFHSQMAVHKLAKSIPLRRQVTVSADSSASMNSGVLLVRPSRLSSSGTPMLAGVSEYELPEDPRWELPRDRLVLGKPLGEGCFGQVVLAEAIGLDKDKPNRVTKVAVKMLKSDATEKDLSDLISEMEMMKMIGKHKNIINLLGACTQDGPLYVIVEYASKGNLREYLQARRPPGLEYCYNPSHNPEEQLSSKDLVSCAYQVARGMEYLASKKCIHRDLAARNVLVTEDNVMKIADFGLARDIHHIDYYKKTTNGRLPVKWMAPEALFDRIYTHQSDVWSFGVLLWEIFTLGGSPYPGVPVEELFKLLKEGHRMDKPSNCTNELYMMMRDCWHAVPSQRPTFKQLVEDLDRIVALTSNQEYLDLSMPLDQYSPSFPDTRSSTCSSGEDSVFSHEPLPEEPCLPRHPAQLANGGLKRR
Fibroblast growth factor receptor 2 (Homo sapiens), sequence (P21802 22-821 limits assumed): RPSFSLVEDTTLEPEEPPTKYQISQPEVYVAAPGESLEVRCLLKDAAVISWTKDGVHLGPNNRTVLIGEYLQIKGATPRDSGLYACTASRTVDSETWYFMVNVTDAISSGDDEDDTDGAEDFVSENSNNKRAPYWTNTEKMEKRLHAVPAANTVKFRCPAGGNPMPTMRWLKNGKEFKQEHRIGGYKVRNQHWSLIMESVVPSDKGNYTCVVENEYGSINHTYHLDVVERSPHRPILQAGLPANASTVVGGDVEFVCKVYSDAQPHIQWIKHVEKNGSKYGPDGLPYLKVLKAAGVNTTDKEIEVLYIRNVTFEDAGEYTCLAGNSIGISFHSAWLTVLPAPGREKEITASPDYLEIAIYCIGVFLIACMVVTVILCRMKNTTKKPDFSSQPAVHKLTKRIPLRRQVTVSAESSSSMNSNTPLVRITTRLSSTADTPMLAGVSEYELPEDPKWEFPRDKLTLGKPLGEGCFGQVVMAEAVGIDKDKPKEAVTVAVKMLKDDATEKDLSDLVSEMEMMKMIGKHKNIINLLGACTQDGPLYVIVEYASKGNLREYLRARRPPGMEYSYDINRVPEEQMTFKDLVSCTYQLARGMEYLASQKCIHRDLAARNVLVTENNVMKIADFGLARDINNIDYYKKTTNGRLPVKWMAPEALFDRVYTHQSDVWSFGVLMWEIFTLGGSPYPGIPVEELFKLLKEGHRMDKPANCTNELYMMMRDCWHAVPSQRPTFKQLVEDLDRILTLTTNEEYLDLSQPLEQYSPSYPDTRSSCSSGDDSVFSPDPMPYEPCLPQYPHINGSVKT

Row | Structure (SMILES) | inhibition [1] | inhibition [2] | inhibition [3] | inhibition [4] | inhibition [5] | inhibition [6] | inhibition [7] | inhibition [8] | inhibition [9] | inhibition [10] | inhibition [11] | inhibition [12] | inhibition [13] | inhibition [14] | inhibition [15] | inhibition [16] | inhibition [17] | inhibition [18] | inhibition [19] | inhibition [20]
1 | Cc1ccc(C(=O)NC2CC2)cc1-c1ccc2[nH]ncc2c1 | -4.6% | -8.95% | -5.96% | -2.42% | -0.31% | -5.76% | -4.83% | -2.95% | 0.05% | -3.18% | -3.34% | -0.69% | -5.16% | -3.95% | -3.78% | -5.18% | 0.28% | 1.43% | – | –
2 | COc1cccc(-n2ncc3c(N/N=C/c4ccc(C)cc4)ncnc32)c1 | 9.45% | 2.7% | 4.17% | 3.6% | 3.21% | 2.26% | 3.43% | 8.13% | 17.5% | 5.32% | 10.3% | 4.11% | 17.7% | 9.23% | 7.12% | 9.56% | 6.72% | 4.16% | 6.09% | 11.9%
3 | CS(=O)(=O)Nc1cccc(-c2ccc3c(NC(=O)C4CC4)n[nH]c3c2)c1 | – | 4.48% | -3.94% | 0.62% | 0.5% | 0.54% | -4.31% | -0.81% | 0.02% | 0.9% | 1.23% | -6.27% | 0.55% | -3.44% | 5.34% | 1.56% | 2.41% | -5.5% | 6.04% | 8.34%
4 | NS(=O)(=O)c1cccc(Nc2cc(-c3ccc(F)cc3)n[nH]2)c1 | 10.6% | 3.94% | 2.26% | 0.66% | 3.57% | 1.6% | 6.2% | 5.3% | 6.71% | 2.34% | 2.7% | 0.46% | 3.62% | 0.78% | 9.22% | 8.19% | 8.88% | 0.98% | 5.56% | 11.3%
5 | Cc1ccc(Nc2ccnc(Nc3cccc(C(N)=O)c3)n2)cc1O | 38.6% | 0.29% | -0.39% | 2.22% | 29.1% | 2.41% | 5.7% | 4.75% | 23.4% | 2.5% | 10.7% | 4.6% | 34.8% | 1.51% | 26.6% | 3.55% | 18.4% | -3.61% | 6.84% | 20.2%
6 | COC(=O)Nc1nc2cc(Oc3ccc(NC(=O)Nc4cccc(Br)c4)cc3)ccc2[nH]1 | 80.4% | 5.42% | 7.66% | 9.97% | 26% | 3.03% | 0.8% | 2.5% | 4.33% | 1.77% | 2.25% | 3.32% | 0.5% | 1.09% | 3.33% | 4.36% | 2.66% | -1.88% | 7.14% | 11.2%
7 | Nc1nccc(-c2c(-c3ccc(F)cc3)nn3cc(C(F)(F)F)ccc23)n1 | 5.83% | -0.56% | 3.25% | 0.18% | 1.91% | 2.01% | 3.5% | 5.04% | 7.28% | 5.08% | 3.62% | -4.71% | -0.05% | 0.61% | 2.87% | 6.31% | 1.74% | -0.28% | 2.34% | 11.4%
